G9a inh – G9a (human) methyltransferase inhibition; G9a H3K9 monomethylation, AlphaScreen, 2 h; Potency, µM (highest dose often 102 µM), actives largely listed as inhibitors; 8.8% of 350,000 active; AID 504332; further: nearly all actives have a fitted effect of over 75% in size
Target sequence (Q96KQ7 913-1193 limits assumed): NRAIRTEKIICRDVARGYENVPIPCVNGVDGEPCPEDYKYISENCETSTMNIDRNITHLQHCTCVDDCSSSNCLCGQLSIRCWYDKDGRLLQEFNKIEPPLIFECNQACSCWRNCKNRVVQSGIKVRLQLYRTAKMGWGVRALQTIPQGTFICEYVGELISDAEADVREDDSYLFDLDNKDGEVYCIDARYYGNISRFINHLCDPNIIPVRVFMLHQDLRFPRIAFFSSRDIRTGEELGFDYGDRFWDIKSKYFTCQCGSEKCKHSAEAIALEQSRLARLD
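Chemiluminescent proximity detection of H3K9 monomethylation, read after 10 min bead incubation in the dark. Reaction: 20 nM G9a, 500 nM biotin-H3K9 peptide, 20 uM SAM cofactor, 2 h, room temperature, following 15 min enzyme-compound preincubation.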
Sfp inh – blocks B. subtilis Sfp PPTase activity; 3.5% of 310,000 active; Potency, µM, usual class: inhibitors; Q9F4F7; Biochemical Sfp PPTase activity, qHTS;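 further: the enzyme is Sfp with the accession as filed and its product quenches rhodamine fluorescence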
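Compounds were incubated with enzyme (final 15 nM) for 15 min at room temperature before substrate addition started the reaction. Fluorescence at 525 nm excitation, 598 nm emission was recorded immediately and after 30 minutes.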
PLK1 PBD block – inhibitors of human PLK1 polo-box domain binding | 2.8% of 360,000 active | Potency, µM, hits mostly inhibitors | Plk1 PBD binding of FITC phosphopeptide, fluorescence polarization | P53350; further: series mostly up to about 57 µM; nearly all actives have a fitted effect of over 65% in size
BAZ2B inh – inhibitors of human BAZ2B bromodomain; Q9UIF8; AlphaScreen BAZ2B-H3K14Ac peptide displacement; Potency, µM (titrated, usually from 114 µM), usual class: inhibitors; 4.4% of 360,000 active; further: nearly all actives have a fitted effect of over 60% in size
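Inhibition is scored as reduced AlphaScreen emission. The BAZ2B/b-H3(5-23)K14Ac complex (50 nM each) in PBS pH 7.4, 0.01% Tween-20 meets compound (up to 110 uM) for 30 min at RT before bead addition.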
JMJD2A Tudor inh – inhibitors of human JMJD2A Tudor domain | AID 504339 | Potency, µM (highest dose often 114 µM), actives largely listed as inhibitors | AlphaScreen JMJD2A-Tudor / H3K4me3 peptide binding | 4.4% of 390,000 active | O75164; further: nearly all actives have a fitted effect of over 50% in size
HP1b chromo inh – inhibitors of HP1-beta chromodomain binding to methylated histone tails | P83916 | AlphaScreen HP1-beta / biotin-H3K9me3 peptide binding | Potency, µM (highest dose often 114 µM), most hits filed as inhibitors | 0.56% of 390,000 active; further: nearly all actives have a fitted effect of over 70% in size
Target sequence (P83916 whole entry, looked up): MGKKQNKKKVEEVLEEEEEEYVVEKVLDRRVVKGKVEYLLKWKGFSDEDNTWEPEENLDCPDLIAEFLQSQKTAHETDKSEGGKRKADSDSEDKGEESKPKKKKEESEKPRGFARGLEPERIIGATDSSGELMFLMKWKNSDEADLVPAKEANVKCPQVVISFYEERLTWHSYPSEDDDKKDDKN
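Compound inhibition of the preformed complex between 50 nM HP1-beta and 50 nM biotinylated H3K9me3 peptide was read by AlphaScreen. Buffer was PBS pH 7.4 with 0.01% Tween-20. Incubations ran 30 min at room temperature, with 10 ug/mL donor/acceptor beads.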
Numbers stand for hits; - = inactive; ? = inconclusive; . = no result given; [ ] = another dose, or the depositor's remark. Most compounds without a hit are left out; they make up all but 12% or so of the library. The call rests on the fitted dose curve; in most records, active means well fitted curve in the direction sought with a large enough effect; inconclusive means small, poorly fitted or top-dose-only effect, or another doubt; inactive means no such curve, though single readings can be large; an effect the other way counts as inactive or inconclusive.

SMILES	G9a inh	Sfp inh	PLK1 PBD block	BAZ2B inh	JMJD2A Tudor inh	HP1b chromo inh
CC(NC(=O)COc1ccc([N+](=O)[O-])cc1)c1ccccc1 (stereo not given)	-	-	11.9µM	-	?	-
O=C1C=C(Nc2ccc(O)cc2)CC(c2ccco2)C1 (stereo not given)	?	-	-	-	-	-
CCCCCCCCCCCCCCCC(=O)OC[C@H](COP(=O)([O-])OCC[N+](C)(C)C)OC(=O)CCCCCCCCCCCCCCC	-	-	.	-	.	.
COc1cccc(/C=N/NC(=O)C(=O)N2CCCC2)c1O	?	-	-	16µM	79µM	-
C/C(=N\NC(=O)c1ccc(F)cc1)c1ccc(NC(=O)Cc2ccccc2)cc1	-	-	-	-	-	-
Cc1c(/C=C/C(=O)c2cccs2)cnn1C	-	-	3.36µM	-	28.2µM	?
CC(C)(C)c1ccc(Cn2nnc3c(=O)[nH]c(C4CCN(C(=O)c5ccco5)CC4)nc32)cc1	?	-	?	?	79µM	-
Cc1ccccc1-c1cc(C(=O)NCc2ccc3c(c2)OCO3)n(CC2CC(c3cccnc3)=NO2)n1 (stereo not given)	-[0.501 µM]	.	-	-	-	-
CC(=O)c1cccc(N(CC(=O)NC2CCCC2)C(=O)c2csnn2)c1	-	-	-	-	-	-
S=c1[nH]nc(COc2ccccc2)n1/N=C/c1ccc(Br)cc1	20µM	63µM	27µM	-	-	-
Cc1occc1-c1nnc(SCC(=O)c2c[nH]c3ccccc23)n1C	39.8µM	50.1µM	23.8µM	-	56.2µM	-
COc1ccccc1NCC(=O)N/N=C(\C)c1cccs1	-	-	24µM	?	35µM	?
CC(C)CCn1c(SCc2ccc(Cl)cc2)nc2c1c(=O)[nH]c(=O)n2C	14µM	45µM	27µM	-	-	-
O=C(NCc1ccccc1)C12CC3CC(CC(C3)C1)C2	31.6µM	-	-	?	-	-
CCN1CCN(S(=O)(=O)Cc2ccccc2)CC1	-[12.7 µM]	-	-	-	-	-
C#CCOCCOCCOCCNc1nc(N2CCN(C(=O)C([C@@H](C)O)n3cc([C@@H](N)CCCCN)nn3)CC2)nc(N2CCN(C(=O)[C@H](CCC(=O)O)n3cc([C@@H](N)CCCCN)nn3)CC2)n1 (stereo not given in full)	.	.	-	.	?	-
C#CCOCCOCCOCCNc1nc(N2CCN(C(=O)CCCCCCCCCCNC(=O)[C@H]([C@@H](C)CC)n3cc(CCCCCN)nn3)CC2)nc(N2CCN(C(=O)CCCCCCCCCCNC(=O)[C@@H]([C@H](C)CC)n3cc(CCCCCN)nn3)CC2)n1	-[2.33 µM]	.	.	50µM	.	.
C=CCN1C(=S)CC(c2ccccc2)=Nc2ccccc21	.	-	-	-	-	-
COc1cccc(CNC(=O)CCC2CCCN(C(=O)c3ccc(OC)o3)C2)c1 (stereo not given)	.	50.1µM	-	-	-	-
COC(=O)C1=C(C)OC(N)=C(C#N)C1c1cc2cccc(C)c2nc1Cl (stereo not given)	22.4µM	-	.	79.4µM	.	.
COc1ccccc1OCCSc1nc(-c2ccc(C(C)(C)C)cc2)nc2cc(=O)[nH]n12	-	.	.	?	-	-
O=c1nc(SCc2ccccc2Cl)nc(-c2ccc(Cl)cc2)[nH]1	-	-	?	-	-	-
O=[N+]([O-])c1ccc2ncnc(N3CCN(Cc4ccc5c(c4)OCO5)CC3)c2c1	.	-	-	40µM	?	-
O=C(C=Cc1ccc2c(c1)OCO2)c1ccccc1	.	.	-	.	-	-
COc1cccc(CCNC(=O)c2cc(COc3c(F)cccc3F)on2)c1	.	-	-	-	-	-
SMILES	G9a inh	Sfp inh	PLK1 PBD block	BAZ2B inh	JMJD2A Tudor inh	HP1b chromo inh
CCOC(=O)C1CCN(S(=O)(=O)c2ccc3[nH]c(=O)c(=O)[nH]c3c2)CC1	-	-	-	-	-	-
CCNC(=O)c1cc2c(c(-c3cccc(-c4ccccc4F)c3)n1)[C@@H](CCO)N(C(=O)CC)C2	.	.	-	.	.	.
S=c1[nH]nc(COc2ccccc2)n1/N=C/c1cccc(Br)c1	8.9µM	?	30µM	-	?	-
O=[N+]([O-])c1cccc(/C=C2\CCC(/C=N/Nc3ccc4ccccc4n3)=C2N2CCOCC2)c1	-	-	-	?	-	-
C#CCOCCOCCOCCNc1nc(N2CCN(C(=O)[C@H]([C@@H](C)CC)n3cc([C@@H](N)CO)nn3)CC2)nc(N2CCN(C(=O)[C@H](Cc3cc4ccccc4[nH]3)n3cc([C@@H](N)Cc4ccc(O)cc4)nn3)CC2)n1	?	?	.	14µM	.	.
O=C(/C=C/c1ccccc1)NC(=O)c1ccccc1O	?	-	-	79µM	?	-
COC(=O)c1cc(CN2CCN(c3ccccc3C)CC2)ccc1O	7.1µM	-	-	56µM	2µM	?
O=C(CNC(=O)N1CC(=O)Nc2ccccc21)Nc1cccc(F)c1	-	-	-	-	-	-
COC(=O)Cc1[nH]c(=S)[nH]c1C(=O)OC	.	56.2µM	-	-	3.16µM	-
CCCOc1ccc(N/C=C/C(=O)c2ccc(OC)c(OC)c2)cc1	.	-	21µM	-	28µM	-
COCCSc1nnc(NC(=O)c2cc(C(=O)OC)cc([N+](=O)[O-])c2)s1	50µM	-	-	-	-	-
COc1ccc(C(C)NC(=O)Cc2cccs2)cc1 (stereo not given)	-	-	-	-	-	-
Cc1ccccc1C(=O)Oc1ccc(Br)cc1C(=S)N1CCCC1	44.7µM	-	-	-	-	-
Cc1nn(-c2ccccc2)c(Cl)c1C1C(C#N)=C(N)Oc2n[nH]c(C)c21 (stereo not given)	?	-	23.8µM	-	-[11.4 µM]	-
O=C(c1cnc(Cl)c(Cl)c1)N1CCN(S(=O)(=O)c2cccs2)CC1	.	.	-	.	.	.
CCOC(=O)N1CCN(c2ccc(F)cc2[N+](=O)[O-])CC1	-	-	-	-	-	-
CCN1CCN(C2=NC(=O)/C(=C/c3ccc(C)o3)S2)CC1	32µM	16µM	-	?	-	-
O=[N+]([O-])c1cc(/C=N/N2CCN(Cc3ccccc3)CC2)ccc1Cl	28.2µM	-	-	11.2µM	?	?
COc1ccc([N+](=O)[O-])cc1NC(=O)CC1SC(=Nc2cccc(C)c2C)N(/N=C/c2cccc(OC)c2OC)C1=O (stereo not given)	35.5µM	-	-	-	-	-
CCOc1ccc(S(=O)(=O)N(C(C)=O)c2ccc3oc(C)c(C(=O)OC)c3c2)cc1	-	.	.	-	-	-
C=C/C(C)=C/CC1C(=C)CCC2C(C)(C(=O)O)CCCC12C (stereo not given)	-[12.7 µM]	-	19µM	-	56µM	-
C#CCOc1ccc(Br)cc1/C=N/O	?	-	-	-	-	-
Cc1ccccc1-c1nccc(-n2ccnc2)n1	.	56µM	.	.	.	.
CCn1c(=O)cc(OCC(=O)N2CCCC2)c2ccccc21	?	-	26.7µM	-	?	-

Screens deposited in PubChem by National Center for Advancing Translational Sciences (NCATS).
